Where “and” joins values, the source holds several entries; their conditions need not be identical. Equal entries are not always repeated. The whole screen tested about 5,500 compounds, of which about 2,000 (36%) were called active. Another 18% or so got no clear call; they are omitted. Cut-off read from the data, not from the text of the source: active = normalized growth mostly below about 0.91 (no sharp cut-off); inconclusive = no clear call, values can overlap the other calls; inactive = mostly above about 0.92. Some of the results follow.
Assay: chemical genetic growth profiling, strain panel (AID 1159580);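 note: tested at 20 µM; growth read once vehicle control cultures reached saturation at 30 °C; 1 = growth at the plate median or of vehicle wells; lower values mean less growth of the strain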
Conditions: S. cerevisiae deletion strains, growth OD

Measured: normalized growth

COc1ccc2ccc(=O)oc2c1
inactive: locus YAL013W, strain DEP1, hits give low values 1.01 | locus YAL021C, strain ccr4, hits give low values 1 | locus YAL026C, strain drs2, hits give low values 1 | locus YAL030W, strain snc1, hits give low values 1 | locus YBL061C, strain skt5, hits give low values 1 | locus YBR009C, strain hhf1, hits give low values 1.02 | locus YBR021W, strain FUR4, hits give low values 0.997 | locus YBR023C, strain chs3, hits give low values 1.01 | locus YBR171W, strain sec66, hits give low values 0.988 | locus YBR229C, strain ROT2, hits give low values 1.02 | locus YBR231C, strain swc5, hits give low values 0.987 | locus YBR279W, strain paf1, hits give low values 1 | locus YCL011C, strain gbp2, hits give low values 0.98 | locus YCL016C, strain dcc1, hits give low values 1 | locus YCL029C, strain bik1, hits give low values 0.999 | locus YCL061C, strain MRC1, hits give low values 1 | locus YCL069W, strain vba3, hits give low values 0.988 | locus YCR088W, strain abp1, hits give low values 0.992 | locus YDL005C, strain med2, hits give low values 0.996 | locus YDL035C, strain GPR1, hits give low values 1.04 | locus YDL040C, strain nat1, hits give low values 1 | locus YDL074C, strain BRE1, hits give low values 1.04 | locus YDL101C, strain DUN1, hits give low values 1.01 | locus YDL185W, strain tfp1, hits give low values 1.03 | locus YDL192W, strain arf1, hits give low values 1.01 | locus YDR001C, strain nth1, hits give low values 0.991 | locus YDR069C, strain doa4, hits give low values 0.99 | locus YDR101C, strain arx1, hits give low values 0.985 | locus YDR137W, strain rgp1, hits give low values 0.977 | locus YDR150W, strain NUM1, hits give low values 1.01 | locus YDR159W, strain sac3, hits give low values 0.973 | locus YDR162C, strain NBP2, hits give low values 1.03 | locus YDR195W, strain ref2 1.01 | locus YDR297W, strain sur2, hits give low values 1 | locus YDR318W, strain mcm21, hits give low values 1.02 | locus YDR334W, strain swr1, hits give low values 0.987 | locus YDR335W, strain msn5, hits give low values 0.998 | locus YDR388W, hits give low values 1.04 | locus YDR392W, strain spt3, hits give low values 0.964 | locus YDR502C, strain sam2, hits give low values 1.02 | locus YEL003W, strain gim4, hits give low values 1.01 | locus YEL037C, strain rad23, hits give low values 1 | locus YEL061C, strain CIN8 (second series), hits give low values 0.983 | locus YEL061C, strain CIN8, hits give low values 1.01 | locus YER015W, strain faa2, hits give low values 1 | locus YER016W, strain bim1, hits give low values 1 | locus YER110C, hits give low values 1.02 | locus YER111C, strain swi4, hits give low values 0.998 | locus YER155C, strain BEM2 (second series), hits give low values 0.97 | locus YER155C, strain BEM2, hits give low values 1 | locus YER167W, strain BCK2, hits give low values 1.01 | locus YFR010W, strain ubp6, hits give low values 0.98 | locus YGL078C, strain dbp3, hits give low values 1.01 | locus YGL086W, strain mad1, hits give low values 1.02 | locus YGL167C, strain pmr1, hits give low values 1.02 | locus YGL173C, strain kem1, hits give low values 1.02 | locus YGL227W, strain vid30, hits give low values 0.983 | locus YGL240W, strain doc1, hits give low values 0.973 | locus YGL248W, strain PDE1, hits give low values 1.05 | locus YGL253W, strain hxk2, hits give low values 0.986 | locus YGR135W, strain pre9, hits give low values 1.01 | locus YGR252W, strain gcn5, hits give low values 0.964 | locus YHR013C, strain ard1, hits give low values 1.04 | locus YHR027C, strain rpn1, hits give low values 0.999 | locus YHR030C, strain SLT2, hits give low values 1.02 and 0.994 | locus YHR079C, strain IRE1 (second series), hits give low values 1.01 | locus YHR079C, strain IRE1, hits give low values 0.997 | locus YHR094C, strain hxt1, hits give low values 1.04 | locus YHR129C, strain ARP1, hits give low values 1.02 | locus YHR142W, strain chs7, hits give low values 1.01 | locus YHR200W, strain rpn10, hits give low values 1.01 | locus YIL066C, strain RNR3, hits give low values 1.02 | locus YIL073C, strain SPO22, hits give low values 1.11 | locus YIL125W, strain kgd1, hits give low values 1.03 | locus YIR030C, strain dcg1, hits give low values 1.01 | locus YJL092W, strain hpr5, hits give low values 0.998 | locus YJL095W, strain BCK1 (second series), hits give low values 1.01 | locus YJL095W, strain BCK1, hits give low values 1.01 and 1.02 | locus YJL115W, strain asf1, hits give low values 0.992 | locus YJL129C, strain trk1, hits give low values 0.99 | locus YJL134W, strain LCB3, hits give low values 1.01 | locus YJL154C, strain vps35, hits give low values 0.999 | locus YJL164C, strain tpk1, hits give low values 1.02 | locus YJL166W, strain qcr8, hits give low values 1.01 | locus YJL168C, strain set2, hits give low values 1.02 | locus YJL187C, strain SWE1 (second series), hits give low values 1.02 | locus YJL187C, strain SWE1, hits give low values 0.995 | locus YJR066W, strain TOR1, hits give low values 0.934 | locus YKL009W, strain mrt4, hits give low values 1 | locus YKL068W, hits give low values 1.04 | locus YKL085W, strain MDH1 (second series), hits give low values 1.02 | locus YKL085W, strain MDH1, hits give low values 1.02 | locus YKL160W, strain elf1, hits give low values 1.02 | locus YKR001C, strain vps1, hits give low values 1.03 | locus YKR026C, strain gcn3, hits give low values 0.98 | locus YKR091W, strain srl3, hits give low values 1.02 | locus YLL001W, strain dnm1, hits give low values 0.985 | locus YLL026W, hits give low values 1 | locus YLL041C, strain sdh2, hits give low values 0.996 | locus YLR027C, strain aat2, hits give low values 0.992 | locus YLR039C, strain RIC1, hits give low values 1.15 | locus YLR058C, strain SHM2, hits give low values 1.02 | locus YLR102C, strain apc9, hits give low values 1.03 | locus YLR113W, strain HOG1, hits give low values 1.02 | locus YLR221C, strain rsa3, hits give low values 0.987 | locus YLR258W, strain gsy2, hits give low values 1.02 | locus YLR262C, strain YPT6 (second series), hits give low values 1.02 | locus YLR268W, strain sec22, hits give low values 1.02 | locus YLR320W, strain mms22, hits give low values 0.993 | locus YLR330W, strain CHS5, hits give low values 1.03 | locus YLR342W, strain FKS1 (second series), hits give low values 1.05 | locus YLR342W, strain FKS1, hits give low values 1 | locus YLR357W, strain rsc2, hits give low values 0.984 | locus YLR370C, strain arc18, hits give low values 0.989 | locus YLR371W, strain rom2, hits give low values 1.05 | locus YLR384C, strain iki3, hits give low values 0.995 | locus YLR418C, strain cdc73, hits give low values 1.02 | locus YML016C, strain PPZ1, hits give low values 1.02 | locus YML032C, strain rad52, hits give low values 0.997 | locus YML120C, strain ndi1, hits give low values 0.999 | locus YML124C, strain tub3, hits give low values 1.02 | locus YMR058W, strain fet3, hits give low values 0.98 | locus YMR078C, strain ctf18, hits give low values 1.01 | locus YMR125W, strain sto1, hits give low values 0.984 | locus YMR129W, hits give low values 1.01 | locus YMR205C, strain PFK2, hits give low values 1.06 | locus YMR223W, strain ubp8, hits give low values 1.02 | locus YMR231W, strain pep5, hits give low values 0.996 | locus YMR307W, strain GAS1, hits give low values 1.09 | locus YNL067W, strain RPL9B, hits give low values 1.01 | locus YNL071W, strain lat1, hits give low values 1.01 | locus YNL153C, strain GIM3, hits give low values 1.01 | locus YNL183C, strain NPR1, hits give low values 0.949 | locus YNL209W, strain ssb2, hits give low values 1.01 | locus YNL233W, strain BNI4, hits give low values 1.04 | locus YNL248C, strain rpa49, hits give low values 0.974 | locus YNL250W, strain rad50, hits give low values 1.07 | locus YNL271C, strain bni1, hits give low values 1.01 | locus YNL298W, strain CLA4, hits give low values 0.997 | locus YNL307C, strain MCK1, hits give low values 1.03 | locus YNL322C, strain KRE1 (second series), hits give low values 1 | locus YNL322C, strain KRE1, hits give low values 1 | locus YNR049C, strain mso1, hits give low values 1 | locus YNR052C, strain pop2, hits give low values 1.04 | locus YOL006C, strain TOP1, hits give low values 1.09 | locus YOL012C, strain htz1 0.887 | locus YOL147C, strain pex11, hits give low values 1.02 | locus YOR001W, strain rrp6, hits give low values 0.954 | locus YOR061W, strain CKA2, hits give low values 1.02 | locus YOR069W, strain VPS5, hits give low values 0.999 | locus YOR070C, strain gyp1, hits give low values 1.01 | locus YOR080W, strain dia2, hits give low values 1 | locus YOR083W, strain WHI5, hits give low values 1.06 | locus YOR106W, strain vam3, hits give low values 1.01 | locus YOR136W, strain idh2, hits give low values 1.01 | locus YOR144C, strain elg1, hits give low values 1.01 | locus YOR184W, strain ser1, hits give low values 1 | locus YOR231W, strain MKK1, hits give low values 1.01 | locus YOR265W, strain rbl2, hits give low values 0.996 | locus YOR270C, strain vph1, hits give low values 1.07 | locus YOR290C, strain snf2, hits give low values 0.995 | locus YOR316C, strain cot1, hits give low values 1.01 | locus YPL051W, strain arl3, hits give low values 0.995 | locus YPL055C, strain LGE1, hits give low values 1.07 | locus YPL078C, strain atp4, hits give low values 1.01 | locus YPL106C, strain sse1, hits give low values 0.98 | locus YPL240C, strain hsp82, hits give low values 0.995 | locus YPL241C, strain CIN2, hits give low values 1.02 | locus YPL256C, strain CLN2, hits give low values 0.994 | locus YPR119W, strain clb2, hits give low values 1.01 | locus YPR141C, strain kar3, hits give low values 1.01 | locus YPR163C, strain tif3, hits give low values 1.02 | locus YPR167C, strain met16, hits give low values 1.02 | strain wtn01, hits give low values 1.01

Reference: PubChem BioAssay AID1159580 (chemical genetic matrix, 2015)
